The whole screen tested about 1,000 compounds, of which about 700 (70%) were called active. So high a share suggests a set chosen from earlier hits. Only a sample is shown. A number with no mark means an inactive call. Rule as the data show it: active = inhibition above about 50%; inactive = the rest.
Test: CASP1-PYCARD signaling inhibition in yeast, confirmatory test, counterassay for NLRP3 inhibitor program, one-dose (AID 488784)
Settings: yeast expressing Caspase-1-ASC, luminescence counter screen; at 10 µM; stronger effect = higher value

| Structure (SMILES) | inhibition |
| --- | --- |
| Cc1ccc(-c2nc3ccccc3c(=O)n2-c2ccc(Br)cn2)cc1 | 44% |
| CCCCCCCCCCCCn1ccc(=N)cc1 | 59% (active) |
| O=C1/C(=C\c2ccc3c(c2)OCO3)N2CCC1CC2 | 60.4% (active) |
| Cc1cc2ccccn2c1C(C[N+](=O)[O-])c1c(F)cccc1Cl (centres undefined) | 12.2% |

— PubChem BioAssay AID488784 (Sanford-Burnham Center for Chemical Genomics, 2010)
